Source: PubChem BioAssay
IEC-6 cytotox – counter-screen for KLF5 inhibitors: cytotoxicity in IEC-6 cells; IEC-6 cytotoxicity, luminescence viability; inhibition, % at 5 µM; hit rate 0.78% among 290,000; AID 1825; in the data active means inhibition above about 22%;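 further: 0% = plate median of test compound wells and 100% = cytotoxic reference compound wells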
BaF3 tox – parental Ba/F3 viability inhibition as JAK2V617F counter-screen; CellTiter-Glo ATP luminescence; inhibition, % at 5.6 µM; hit rate 1.1% among 220,000; AID 1486;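 active means inhibition above a per-campaign cutoff, the mean inhibition of all tested compounds plus 3 SD, cut at about 27% in these data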;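 further: 0% = DMSO wells and 100% = JAK Inhibitor I control wells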
Ba/F3 V617F tox – loss of viability in JAK2V617F-driven Ba/F3 cells. inhibition, % at 5.6 µM. hit rate 1.1% among 220,000. Ba/F3 EpoR-JAK2V617F viability, ATP luminescence;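 active means inhibition above the campaign mean plus 3 SD over all tested compounds, cut at about 24% in these data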;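 further: cytokine-independent growth of Ba/F3 cells driven by EpoR plus mutant JAK2; 0% = DMSO-treated cells and 100% = JAK inhibitor I control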
APP 5UTR inh – APP translation inhibition | SH-SY5Y APP 5'UTR-luciferase reporter, luminescence | inhibition, % at 2 µM | hit rate 0.82% among 190,000;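 active means inhibition above a set limit, derived from the sample mean plus 3 SD, cut at about 45% in these data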
KLF5 inhibitor – suppresses KLF5 promoter-driven expression | DLD-1 KLF5 promoter-luciferase reporter, luminescence | inhibition, % at 5 µM | hit rate 0.23% among 290,000 | AID 1700;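 active means inhibition above a per-plate limit of that plate's mean compound inhibition plus 3 SD, cut at about 60% in these data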;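 further: 0% = DMSO wells and 100% = LY294002 at 200 µM; higher means less KLF5 promoter-driven luciferase light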
Numbers without * were called inactive; . = no result shown. A selection: hits, their analogues and other compounds. The true share with any hit is near 1.9%.

SMILES	IEC-6 cytotox	BaF3 tox	Ba/F3 V617F tox	APP 5UTR inh	KLF5 inhibitor
COc1ccc(C(=O)N/N=C/c2ccc(OC(=O)c3ccccc3)cc2)cc1	-4	3	-2	2	6
CCCNC(=S)N1CCC(C(=O)c2ccc(Cl)cc2)CC1	1	.	.	.	-12
CCN(Cc1ccncc1)C(=S)Nc1ccc(Cl)cc1	2	27*	24*	-12	15
COc1ccc(NC2=CC(=O)CC(c3ccccc3)C2)c(OC)c1 (centres undefined)	17	43*	39*	4	38
Clc1ccc(C[n+]2cc(-c3ccccc3)n3c2CCC3)cc1Cl	-5	71*	85*	14	-32
Cc1ccc(NC(=S)N(CCCN2CCN(C)CC2)Cc2cccs2)cc1	0	17	19	-16	-10
Cc1nn(C)c(C)c1CN(C)C(=O)CCCC(=O)O	5	93*	-2	-19	7
N=c1c2c(n(Cc3ccc(F)cc3)c3c1CCC3)CCCC2	-1	57*	55*	8	13
Cc1ccc(Cl)cc1N1CCN(c2cccc[n+]2C)CC1	0	65*	82*	4	-10
CN(C)c1cc[n+](CC(=O)N2c3ccccc3Sc3ccccc32)cc1	3	37*	24*	3	-1
CC1CCC(C(C)C)C(OC(=O)C[n+]2cc(-c3ccc(Cl)cc3)n3c2CCCCC3)C1 (centres undefined)	5	73*	101*	-19	21
Cc1cc(C(=O)N/N=C/c2ccc(C)o2)c2ccccc2n1	17	10	21	73*	39
CN(C)CCCN(C(=O)c1ccc(S(=O)(=O)N2CCc3ccccc32)cc1)c1nc2c(Cl)cccc2s1	2	.	.	.	-30
O=C1CN(C(=O)Cn2ncc(Cl)c(Cl)c2=O)c2ccccc2N1	18	-5	4	90*	0
Cc1ccccc1OCCn1cnc2c(N)ncnc21	8	33*	57*	-2	-24
O=C(NCCCNC(=O)c1cc(Cl)ccc1Cl)c1cnccn1	0	.	.	.	0
COc1ccc2nc(C)cc(Nc3ccc(C)cc3)c2c1	4	.	.	.	-28
Cn1ncc(Br)c1NC(=O)Nc1ccc(OC(F)(F)F)cc1	11	32*	4	.	15
Cn1nnnc1Sc1ncnc2scc(-c3ccc(F)cc3)c12	31*	7	27*	0	-3
CC(C)(C)C(=O)Cn1ncc(N2CCCC2)c(Br)c1=O	-7	3	-4	-39	-74
O=C(O)c1cc(NS(=O)(=O)c2ccc(NCc3ccccc3)c([N+](=O)[O-])c2)cc(C(=O)O)c1	-4	.	.	.	-19
Cc1cccc(N2CCN(C(=O)c3ccc(Cl)c(S(=O)(=O)NCc4ccco4)c3)CC2)c1C	15	11	7	-6	5
CC(c1ccccc1)n1c(S(=O)(=O)O)nc2ccccc21 (centres undefined)	0	58*	1	0	-16
COc1ccc2ccccc2c1/C=N/NC(=S)Nc1cc(S(=O)(=O)N2CCOCC2)ccc1N1CCOCC1	3	3	-1	3	-22
Cc1ccc(-c2nc3cccnc3s2)cc1NS(=O)(=O)c1ccc2c(c1)OCCO2	2	7	5	0	-15
SMILES	IEC-6 cytotox	BaF3 tox	Ba/F3 V617F tox	APP 5UTR inh	KLF5 inhibitor
Clc1ccc2nc(SCc3nnc(-c4ccccc4)o3)[nH]c2c1	4	4	-4	-8	6
Cc1cc(-c2ccccc2)cc(-c2ccccc2)[n+]1C	4	68*	73*	-4	-6
Oc1ccc2ccccc2c1N=Nc1ccccn1	8	5	5	83*	11
COc1ccccc1N1CCN(C(=O)c2ccc(NC(C)=O)cc2)CC1	6	9	4	-3	7
c1ccc(CN2C3=NCCCN3c3ccccc32)cc1	-1	-1	-3	-11	-5
COc1cc(/C=N\NS(=O)(=O)c2ccccc2)cc(OC)c1OC	0	.	.	.	-8
C=C(C)COc1ccc(-c2n[nH]c(C)c2-c2ccc(Br)cc2)c(O)c1	0	2	-2	67*	6
COC(=O)CN1C(=O)N/C(=C/c2cc(OC)c(OC)cc2C)C1=O	4	90*	-2	-31	-6
Cc1[nH][nH]c(=O)c1C(c1c(C)[nH][nH]c1=O)c1cn(Cc2ccccc2Cl)c2ccccc12	-1	2	1	49*	-2
O=C(OCCN1CCCCC1)c1ccccc1Cl	8	4	-2	7	4
O=C(c1ccc([N+](=O)[O-])o1)N1CCc2ccccc2C1	-1	-1	-1	.	-26
N/C(=N\O)c1cn(Cc2ccccc2Cl)c2ccccc12	10	.	.	.	-26
Cc1ccc(Cl)cc1NC(=O)COC(=O)Cn1cnc2c1c(=O)n(C)c(=O)n2C	-3	1	-1	-22	2
FC(F)(F)c1ccccc1NC(=S)NN=C1CCCCCC1	7	0	-2	93*	-14
Cc1[nH]n(-c2nc(-c3ccc(Cl)cc3)cs2)c(=O)c1N=Nc1ccc(O)cc1	-2	6	2	54*	3
CC(C)(C)C1=CC(=O)C(=O)C(C(C)(C)C)=C1	5	2	-1	47*	-5
COC(=O)c1ccc(N(CC(=O)NC2CCCCC2)C(=O)CNC(=O)c2ccco2)cc1	-3	.	.	.	-16
Nc1cccc(C(=O)OCC(=O)c2ccccc2)c1	-12	-1	-2	-114	-61
Cc1ccccc1N=Nc1ccc(O)c2ncccc12	-2	1	3	77*	-6
Cn1cc(CN2CCCCC2C(=O)Nc2ccc(-n3cccn3)cc2)cn1 (centres undefined)	1	.	.	.	-36
COc1ccc(NS(=O)(=O)c2ccc(N3CCOCC3)c(NC(=O)c3ccco3)c2)cc1	-5	42*	35*	-11	-12
CC(C)(C)c1ccc(CN2C3=NCCCN3c3ccccc32)cc1	6	46*	46*	-17	-17
COc1cccc(CNC(=O)CC2Sc3ccccc3NC2=O)c1 (centres undefined)	0	59*	1	-12	-16
COc1cc(NS(=O)(=O)c2ccc(N/C=C\C(=O)c3ccc(C)cc3)cc2)nc(OC)n1	-4	4	0	-14	-15
Cc1cccc(OCC(=O)NC2CCCc3ccccc32)c1C (centres undefined)	-2	5	2	-5	4
Cc1ccc(CNC(=O)Nc2ccc(OC(F)(F)F)cc2)n1C	4	.	.	.	-42
CCc1sc(C(=O)NCCc2ccc(S(N)(=O)=O)cc2)cc1C	-2	.	.	.	-2
CCS(=O)(=O)N1Cc2ccccc2CC1C(=O)OCC(=O)N(C(C)C)C(C)C (centres undefined)	0	3	0	6	-21
O=C(Nc1ccc(Cl)c(Cl)c1)Nc1ccccc1C(=O)O	-10	45*	18	-215	-137
